Laboratory results published in the antibiotic and cytotoxicity screens of Wong et al. (2023).
The whole screen tested about 39,000 compounds, of which about 3,300 (8.5%) were called active. The list comes from a sample in which actives are over-represented; it also holds similar structures and randomly drawn compounds.

Each compound was assayed on HepG2 (assay: cytotoxicity call (relative viability < 0.9)). Settings: 10 µM.
With `CCCNC(=O)N1C[C@]2(CN(C2)S(=O)(=O)c2ccc(cc2)OC)c2c(n(c3cc(ccc23)OC)C)[C@@H]1CO` the cytotoxicity call was “inactive”. With `C[C@@H]1CCCCO[C@@H](CN(C)Cc2ccc3c(c2)OCO3)[C@@H](C)CN([C@H](C)CO)C(=O)c2cc(NC(=O)Nc3ccc(C(F)(F)F)cc3)ccc2O1` the cytotoxicity call was “active”. With `CCOC(=O)[C@@H](N)Cc1ccc(O)c(O)c1` the cytotoxicity call was “inactive”. In the case of `C[C@H](CO)N1C[C@H](C)[C@@H](CN(C)C(=O)NC2CCCCC2)OCCCC[C@H](C)Oc2ccc(NC(=O)Cc3ccccc3)cc2C1=O`, the cytotoxicity call is reported as “inactive”. With `C[C@H]1CN([C@@H](C)CO)C(=O)c2cccc(NC(=O)Nc3ccccc3)c2O[C@H]1CN(C)Cc1ccc(-c2ccccc2)cc1` the cytotoxicity call was “inactive”. In the case of `CC(C)(C)[S@](=O)N1Cc2cc(C(=O)NCc3ccc4c(c3)OCO4)nc(-c3cccc(-c4cccnc4)c3)c2[C@@H]1CCO`, the cytotoxicity call is reported as “inactive”. In the case of `C[C@@H]1CN([C@H](C)CO)C(=O)c2cc(NC(=O)CCCN(C)C)ccc2O[C@@H]1CN(C)S(=O)(=O)c1ccccc1`, the cytotoxicity call is reported as “inactive”. In the case of `COc1ccc(C#Cc2ccc3c(c2)[C@]2(C(=O)N3)[C@H](C(=O)N3CCCCCCC3)[C@H]3C(=O)O[C@H](c4ccccc4)[C@H](c4ccccc4)N3[C@@H]2c2ccc(O)cc2)cc1`, the cytotoxicity call is reported as “active”. `CO[C@H]1CN(C)C(=O)c2ccc(NC(=O)NC(C)C)cc2OC[C@@H](C)N(Cc2ccc(-c3ccccn3)cc2)C[C@@H]1C` was tested, and the cytotoxicity call was “inactive”. In the case of `COc1ccc(NC(=O)Nc2ccc3c(c2)C(=O)N([C@H](C)CO)C[C@H](C)[C@H](CN(C)Cc2ccc(Oc4ccccc4)cc2)O3)cc1`, the cytotoxicity call is reported as “inactive”. `O=C(Nc1cc(Cl)ccc1Cl)c1cc(Br)ccc1NS(=O)(=O)c1ccc(Cl)c([N+](=O)[O-])c1` was tested, and the cytotoxicity call was “active”. With `Cc1noc(C)c1NC(=O)N(C)C[C@H]1OCCCC[C@H](C)Oc2ccc(NC(=O)C3CCCCC3)cc2C(=O)N([C@H](C)CO)C[C@@H]1C` the cytotoxicity call was “inactive”. `CNC[C@@H]1Oc2cc(C#CC(C)(C)O)ccc2S(=O)(=O)N([C@@H](C)CO)C[C@H]1C` was tested, and the cytotoxicity call was “inactive”. In the case of `COc1c(OC)c2occc2c2oc(=O)ccc12`, the cytotoxicity call is reported as “inactive”. In the case of `Cc1ccc(S(=O)(=O)Nc2ccc3c(c2)C(=O)N([C@@H](C)CO)C[C@H](C)[C@@H](CN(C)Cc2ccc4c(c2)OCO4)OCCCC[C@@H](C)O3)cc1`, the cytotoxicity call is reported as “inactive”. With `COc1ccc(CN(C)C[C@@H]2Oc3ccc(NC(=O)Nc4ccc(C(F)(F)F)cc4)cc3C(=O)N([C@@H](C)CO)C[C@@H]2C)cc1` the cytotoxicity call was “active”. In the case of `Cc1nnc(SCC2=C(C(=O)O)N3C(=O)[C@@H](N)[C@H]3SC2)s1`, the cytotoxicity call is reported as “inactive”. For `COc1cccc(OC)c1C(=O)NN`, the cytotoxicity call was “inactive”. `C[C@@H]1CN([C@H](C)CO)C(=O)c2cc(C#Cc3ccc(F)cc3)cnc2O[C@@H]1CN(C)CC1CCOCC1` was tested, and the cytotoxicity call was “inactive”. `CC(C)NC(=O)[C@H]1CC[C@@H](n2c(NC(=O)c3ccc(F)cc3)nc3ccc(CN4CCC(C(C)(C)O)CC4)cc32)CC1` was tested, and the cytotoxicity call was “active”. For `Cc1cn([C@@H]2C[C@H](O)[C@@H](CO)O2)c(=O)[nH]c1=O`, the cytotoxicity call was “inactive”. For `COCC(=O)Nc1ccc2c(c1)C(=O)N(C)C[C@H](OC)[C@H](C)CN(Cc1cccc(F)c1)[C@@H](C)CO2`, the cytotoxicity call was “inactive”. `C[C@@H]1CN([C@@H](C)CO)C(=O)CCCn2cc(nn2)CO[C@H]1CN(C)S(=O)(=O)c1ccccc1C#N` was tested, and the cytotoxicity call was “inactive”. For `COc1ccc(S(=O)(=O)N(C)C[C@@H]2OCCCC[C@@H](C)Oc3ccc(NC(=O)C4CCCCC4)cc3C(=O)N([C@@H](C)CO)C[C@@H]2C)cc1`, the cytotoxicity call was “inactive”. For `COc1ccc2nc3ccc(Cl)cc3c(SCCCN)c2c1`, the cytotoxicity call was “inactive”. In the case of `C[C@@H]1CN([C@@H](C)CO)C(=O)Cc2cc(NC(=O)Cc3ccccc3)ccc2O[C@H]1CN(C)C(=O)Nc1ccc(C(F)(F)F)cc1`, the cytotoxicity call is reported as “inactive”. In the case of `Cc1ccc(S(=O)(=O)N(C)C[C@H]2Oc3ccc(NS(=O)(=O)c4cccs4)cc3C(=O)N([C@@H](C)CO)C[C@H]2C)cc1`, the cytotoxicity call is reported as “inactive”. In the case of `C[C@H](CO)N1C[C@H](C)[C@@H](CN(C)Cc2ccc(Cl)c(Cl)c2)Oc2ccc(NC(=O)Cc3ccccc3)cc2CC1=O`, the cytotoxicity call is reported as “inactive”. `COc1ccc([C@H]2CNCCN2)cc1` was tested, and the cytotoxicity call was “inactive”. For `C[C@H]1CN([C@@H](C)CO)C(=O)c2cc(NC(=O)CCC(F)(F)F)ccc2O[C@H]1CN(C)Cc1ccc(-c2ccccc2)cc1`, the cytotoxicity call was “inactive”. For `Cc1noc(C)c1S(=O)(=O)Nc1ccc2c(c1)C(=O)N([C@@H](C)CO)C[C@H](C)[C@@H](CN(C)C(=O)Nc1ccccc1)O2`, the cytotoxicity call was “inactive”. With `C[C@@H]1CN([C@H](C)CO)S(=O)(=O)c2ccc(C#C[C@@H](C)O)cc2O[C@@H]1CN(C)C(=O)C1CCCCC1` the cytotoxicity call was “inactive”. With `C[C@H]1CN([C@@H](C)CO)C(=O)c2cc(C#Cc3ccncc3)cnc2O[C@H]1CN(C)S(=O)(=O)c1ccccc1F` the cytotoxicity call was “active”. With `C[C@H]1CN([C@@H](C)CO)C(=O)c2cc(NC(=O)Nc3ccc(F)cc3)ccc2O[C@H]1CN(C)Cc1ccc(Cl)c(Cl)c1` the cytotoxicity call was “inactive”. For `C[C@H]1CN([C@@H](C)CO)C(=O)c2cccc(NS(=O)(=O)c3ccc(F)cc3)c2O[C@H]1CN(C)S(=O)(=O)c1ccc(F)cc1`, the cytotoxicity call was “inactive”. In the case of `C[C@@H]1CN([C@H](C)CO)C(=O)c2cc(NC(=O)c3ccncc3)ccc2O[C@@H]1CN(C)Cc1ccc2c(c1)OCO2`, the cytotoxicity call is reported as “inactive”. `C[C@@H]1CN([C@@H](C)CO)C(=O)c2cc(-c3ccc(C(=O)N(C)C)cc3)cnc2O[C@H]1CN(C)C(=O)CN(C)C` was tested, and the cytotoxicity call was “inactive”. In the case of `CC(C)NC(=O)Nc1ccc2c(c1)CC(=O)N([C@@H](C)CO)C[C@H](C)[C@@H](CN(C)Cc1ccc(-c3ccccc3)cc1)O2`, the cytotoxicity call is reported as “active”. In the case of `c1ccc(NC2CCCCC2)nc1`, the cytotoxicity call is reported as “inactive”. For `C[C@H]1CN([C@@H](C)CO)C(=O)c2cc(NS(C)(=O)=O)ccc2O[C@H]1CN(C)S(C)(=O)=O`, the cytotoxicity call was “inactive”. `COCC(=O)N(C)C[C@@H]1Oc2cc(C#Cc3ccccc3)ccc2S(=O)(=O)N([C@H](C)CO)C[C@@H]1C` was tested, and the cytotoxicity call was “inactive”. For `Cc1noc(C)c1S(=O)(=O)N(C)C[C@@H]1OCCCC[C@H](C)Oc2ccc(NS(=O)(=O)c3cn(C)cn3)cc2C(=O)N([C@@H](C)CO)C[C@H]1C`, the cytotoxicity call was “inactive”. `COc1ccc(-c2coc3c(O)c(O)c(OC)cc3c2=O)cc1` was tested, and the cytotoxicity call was “active”. With `COc1cc2nccc(Oc3ccc(NC(=O)C4(C(=O)Nc5ccc(F)cc5)CC4)cc3)c2cc1OC` the cytotoxicity call was “inactive”. `COc1ccc(C(N)=S)cn1` was tested, and the cytotoxicity call was “inactive”. For `Cc1ccc(S(=O)(=O)Nc2ccc3c(c2)C(=O)N([C@@H](C)CO)C[C@H](C)[C@H](CN(C)CC2CCCCC2)OCCCC[C@@H](C)O3)cc1`, the cytotoxicity call was “inactive”. With `COCCOC(=O)C1=C(C)NC(C)=C(C(=O)OCC=Cc2ccccc2)C1c1cccc([N+](=O)[O-])c1` (centres undefined) the cytotoxicity call was “active”. For `CNC[C@@H]1CC[C@@H](N)[C@@H](O[C@H]2[C@H](O)[C@@H](O[C@H]3OC[C@](C)(O)[C@H](NC)[C@H]3O)[C@H](N)C[C@@H]2N)O1`, the cytotoxicity call was “inactive”. For `CCNC(=O)CCC(N)C(=O)[O-].[K+]` (centres undefined), the cytotoxicity call was “inactive”. `C[C@H]1CCCCO[C@H](CN(C)S(=O)(=O)c2cccs2)[C@@H](C)CN([C@@H](C)CO)C(=O)c2cc(NC(=O)Nc3ccccc3)ccc2O1` was tested, and the cytotoxicity call was “inactive”. With `C[C@H]1CN([C@@H](C)CO)C(=O)c2cc(NC(=O)CCC(F)(F)F)ccc2O[C@@H]1CN(C)Cc1ccc(C(F)(F)F)cc1` the cytotoxicity call was “inactive”. For `COc1ccc2c3c(n(c2c1)C)[C@@H](CO)N(C[C@]13CCN(CC1)C(=O)Nc1cccc(c1)F)S(=O)(=O)C`, the cytotoxicity call was “inactive”. `COc1ccc(S(=O)(=O)Nc2ccc3c(c2)C(=O)N([C@H](C)CO)C[C@H](C)[C@@H](CN(C)S(=O)(=O)c2ccc(Cl)cc2)OCCCC[C@H](C)O3)cc1` was tested, and the cytotoxicity call was “inactive”. `Cl.OC(CCN1CCCC1)(c1ccccc1)C1CCCCC1` (centres undefined) was tested, and the cytotoxicity call was “active”. With `COc1ccc2c3c(n(c2c1)C)[C@H](CO)N(C[C@]13CN(CC2CCOCC2)C1)C(=O)Cc1ccccn1` the cytotoxicity call was “inactive”. For `COc1ccc2c3c([nH]c2c1)[C@H](CO)N(C[C@]13CCN(CC1)Cc1ccccc1)C(=O)CN1CCOCC1`, the cytotoxicity call was “active”. `CCC(c1ccc(O)cc1)C(CC)c1ccc(O)cc1` (centres undefined) was tested, and the cytotoxicity call was “inactive”. `COc1ccc(S(=O)(=O)N(C)C[C@H]2OCCCC[C@H](C)Oc3ccc(NC(=O)Nc4c(C)noc4C)cc3C(=O)N([C@H](C)CO)C[C@@H]2C)cc1` was tested, and the cytotoxicity call was “inactive”. In the case of `COc1ccc(NC(=O)Nc2ccc3c(c2)C(=O)N([C@@H](C)CO)C[C@@H](C)[C@H](CN(C)CC2CCCCC2)OCCCC[C@H](C)O3)cc1`, the cytotoxicity call is reported as “inactive”. In the case of `C[C@@H]1CCCCO[C@@H](CN(C)Cc2ccccc2)[C@@H](C)CN([C@@H](C)CO)C(=O)c2cc(NC(=O)Nc3cccc4ccccc34)ccc2O1`, the cytotoxicity call is reported as “inactive”. With `COc1ccc([Si](C)(C)[C@H]2[C@H](CCO)O[C@@]3(C(=O)N(Cc4ccccc4)c4ccc(N5C(=O)c6cccc7cccc5c67)cc43)[C@@H]2C)cc1` the cytotoxicity call was “active”. `C[C@@H]1CN([C@H](C)CO)S(=O)(=O)c2ccc(-c3cccc(C#N)c3)cc2O[C@H]1CN(C)C(=O)c1ccncc1` was tested, and the cytotoxicity call was “inactive”. With `C[C@@H]1CN([C@H](C)CO)C(=O)c2cc(/C=C/c3ccccc3)cnc2O[C@@H]1CN(C)C(=O)Nc1ccc(C(F)(F)F)cc1` the cytotoxicity call was “active”. In the case of `C[C@@H]1CCCCO[C@H](CN(C)Cc2ccc(C(=O)O)cc2)[C@H](C)CN([C@H](C)CO)C(=O)c2cc(NC(=O)Nc3ccc4c(c3)OCO4)ccc2O1`, the cytotoxicity call is reported as “inactive”.
